From PubChem BioAssay (NCI) come the findings set out here.

The panel holds about 83,000 compounds, 20% with a hit somewhere; the sample as a whole holds those more often.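 Plates (96-well) were seeded with cells, treated with compound at one concentration, and incubated for 48 hours before percent growth was determined.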 Unmarked numbers belong to inactive results. The source made the active and inactive calls. The calls were made as follows: active = growth percent below 10; inactive = the rest.

This assay deals with MDA-MB-435 melanoma. Nature of the assay: NCI-60 one-dose screen, 48 h (100 = growth as untreated, 0 = no growth, -100 = all killed). Conditions: 10 µM unless noted.
As for `Cc1cc2nc3c4ccccc4n(CCNCCN(C)C)c3nc2cc1C`, the growth is 8.22% (active).

Turning to `Cc1ccccc1[C@H]1C(C(=O)c2ccc(Cl)cc2)C2(N[C@@H]1c1ccccc1)C(=O)Nc1ccc(Br)cc12` (stereo partly specified), the growth was 3.21% (active).

On to `CC(C)c1sc(NC(=O)c2cc(NC(=O)c3cc(NC(=O)c4cscn4)cn3C)cn2C)nc1C(=O)NCCCN(C)C`, for which the growth is 2.17% (active).

For the molecule `CC(=O)OC[C@@]1(C)C2CC[C@]3(C)C(CC=C4C5CC(C)(C)CC[C@]5(C(=O)Nc5ccc(C)cc5)CC[C@]43C)[C@@]2(C)C[C@@H](OC(C)=O)[C@@H]1OC(C)=O` (stereo partly specified), the growth was 48.8%.

For `O=C1CC(Sc2n[nH]c(-c3ccncc3)n2)C(=O)N1c1ccc(Br)cc1` (stereo unspecified), the growth is 104%.

Consider `COc1cc2c3c(n(CCCN4CCC[C@@H]4CO)c(=O)c2cc1OC)-c1cc2c(cc1C3=O)OCO2`, for which the growth is -86.8% (active).

Take `C=C1CCC2C3(C)COC(c4ccc(F)cc4)OC3CCC2(C)C1C/C=C1/C(=O)OCC1O` (stereo unspecified): the growth was -35.5% (active).

On to `Cc1sc(C(NC(=O)OCCn2c([N+](=O)[O-])cnc2C)C(F)(F)Cl)nc1-c1ccc(OC(F)(F)F)cc1` (stereo unspecified), for which the growth was -43.7% (active).

Consider `CC1[C@H]2[C@H](C[C@H]3[C@@H]4CC=C5c6sc(Nc7ccccc7F)nc6CC[C@]5(C)[C@H]4CC[C@@]32C)O[C@]12CC[C@@H](C)CO2` (stereo partly specified), for which the growth was -83.5% (active).

Regarding `O=C(c1ccccc1)c1ccc2nc(-c3cccc(Cl)c3)[nH]c2c1`, the growth is 106%.

In the case of `OCNc1ccc(-n2cnc3cc(-c4ccc(O)cc4)ccc32)cc1C(F)(F)F`, the growth is 7.66% (active).
